Source: PMC7862700, “An all-to-all approach to the identification of sequence-specific readers for epigenetic DNA modifications on cytosine”

Assays:
Experiment in all cases: DAPPL (digital affinity profiling via proximity ligation, sequencing); 10 mM Tris-HCl pH 7.5, 50 mM NaCl, 1 mM DTT, 4% glycerol, room temperature, 30 min; GST-TFs on glutathione beads, 16-mer random dsDNA library, 0.1% formaldehyde crosslink after washing; high values mean tight binding
FEV = molecular target: T1, FEV (Homo sapiens, UniProt Q99581 1-238); conditions: protein: recombinant; tags: N-terminal GST; dsDNA, one strand shown
T1 sequence: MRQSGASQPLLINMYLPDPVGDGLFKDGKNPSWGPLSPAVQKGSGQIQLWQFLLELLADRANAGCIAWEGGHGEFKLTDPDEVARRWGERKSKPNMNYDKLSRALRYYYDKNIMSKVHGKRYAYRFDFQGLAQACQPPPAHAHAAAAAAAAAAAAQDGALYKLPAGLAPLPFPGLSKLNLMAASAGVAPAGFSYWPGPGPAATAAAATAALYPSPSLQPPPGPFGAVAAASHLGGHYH
In short: (§1)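 Beads coated with glutathione captured GST-fused human transcription factors that had been expressed in yeast, and the factors were then given DNA barcodes and pooled with a tag-only sample. The pools were incubated with 200 nmole of a random double-stranded 16-mer DNA library in Tris/NaCl/DTT/glycerol buffer for 30 min at room temperature, washed, crosslinked with 0.1% formaldehyde and proximity-ligated with BsaI/T4 ligase at 37 °C for 1 h. PCR amplification and Illumina NextSeq500 sequencing came last. Binding signal is each hexamer's read frequency for a factor divided by its frequency for the tag-only sample.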

ETV5 = ETV5 (Homo sapiens, UniProt P41161 1-510); conditions: protein: recombinant; tags: N-terminal GST; dsDNA, one strand shown
In short: as §1

HSF1 = HSF1 (Homo sapiens, UniProt Q00613 1-529); conditions: protein: recombinant; tags: N-terminal GST; chain copies: 3; dsDNA, one strand shown
In short: as §1

SPIC = molecular target: T2, SPIC (Homo sapiens, UniProt Q8N5J4 1-248); conditions: protein: recombinant; tags: N-terminal GST; dsDNA, one strand shown
T2 sequence: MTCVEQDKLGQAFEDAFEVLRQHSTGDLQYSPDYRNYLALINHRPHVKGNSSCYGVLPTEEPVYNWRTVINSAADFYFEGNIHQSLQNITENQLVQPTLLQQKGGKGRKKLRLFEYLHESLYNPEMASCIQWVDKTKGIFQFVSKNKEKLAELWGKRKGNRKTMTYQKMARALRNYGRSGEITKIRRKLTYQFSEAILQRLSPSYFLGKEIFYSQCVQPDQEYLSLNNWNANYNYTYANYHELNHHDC
In short: as §1

ELF4 = ELF4 (Homo sapiens, UniProt Q99607 1-663); conditions: protein: recombinant; tags: N-terminal GST; dsDNA, one strand shown
In short: as §1

ELK4 = molecular target: T3, ELK4 (Homo sapiens, UniProt P28324-2 1-405); conditions: protein: recombinant; tags: N-terminal GST; dsDNA, one strand shown
T3 sequence: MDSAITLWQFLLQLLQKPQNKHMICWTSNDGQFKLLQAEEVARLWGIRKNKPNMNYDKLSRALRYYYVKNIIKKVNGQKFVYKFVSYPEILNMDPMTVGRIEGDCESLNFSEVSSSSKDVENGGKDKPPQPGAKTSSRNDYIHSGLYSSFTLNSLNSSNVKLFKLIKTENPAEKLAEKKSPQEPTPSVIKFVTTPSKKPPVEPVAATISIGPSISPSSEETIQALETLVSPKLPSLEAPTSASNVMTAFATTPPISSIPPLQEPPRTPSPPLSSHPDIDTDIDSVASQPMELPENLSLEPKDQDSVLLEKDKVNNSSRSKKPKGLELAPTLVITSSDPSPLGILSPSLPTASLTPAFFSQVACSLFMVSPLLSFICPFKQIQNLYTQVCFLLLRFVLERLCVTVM
In short: as §1

ETV2 = molecular target: T4, ETV2 (Homo sapiens, UniProt O00321 1-342); conditions: protein: recombinant; tags: N-terminal GST; dsDNA, one strand shown
T4 sequence: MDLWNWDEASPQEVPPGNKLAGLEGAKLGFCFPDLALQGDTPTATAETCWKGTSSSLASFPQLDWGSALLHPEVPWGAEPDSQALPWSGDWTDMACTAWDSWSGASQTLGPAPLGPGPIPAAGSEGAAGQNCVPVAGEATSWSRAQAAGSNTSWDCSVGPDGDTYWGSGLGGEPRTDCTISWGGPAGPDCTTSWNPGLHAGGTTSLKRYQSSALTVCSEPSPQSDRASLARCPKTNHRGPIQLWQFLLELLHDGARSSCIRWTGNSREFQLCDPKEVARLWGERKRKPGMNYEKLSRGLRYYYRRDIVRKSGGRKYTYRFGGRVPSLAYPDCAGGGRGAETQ
In short: as §1

ELF3 = molecular target: T5, ELF3 (Homo sapiens, UniProt P78545 1-371); conditions: protein: recombinant; tags: N-terminal GST; dsDNA, one strand shown
T5 sequence: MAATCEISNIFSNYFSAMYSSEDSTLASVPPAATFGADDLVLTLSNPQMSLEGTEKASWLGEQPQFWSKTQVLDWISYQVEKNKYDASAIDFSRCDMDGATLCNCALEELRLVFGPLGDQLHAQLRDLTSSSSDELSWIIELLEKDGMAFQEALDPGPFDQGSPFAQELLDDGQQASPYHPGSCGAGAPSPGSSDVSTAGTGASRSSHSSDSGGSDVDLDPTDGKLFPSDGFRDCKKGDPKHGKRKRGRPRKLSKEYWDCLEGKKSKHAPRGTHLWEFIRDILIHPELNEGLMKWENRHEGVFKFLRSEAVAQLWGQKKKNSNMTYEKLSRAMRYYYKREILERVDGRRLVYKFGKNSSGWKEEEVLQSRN
In short: as §1

CRX = CRX (Homo sapiens, UniProt O43186 1-299); conditions: protein: recombinant; tags: N-terminal GST; dsDNA, one strand shown
In short: as §1

ETV1 = ETV1 (Homo sapiens, UniProt P50549 1-477); conditions: protein: recombinant; tags: N-terminal GST; dsDNA, one strand shown
In short: as §1

ERF = molecular target: T6, ERF (Homo sapiens, UniProt P50548 1-548); conditions: protein: recombinant; tags: N-terminal GST; dsDNA, one strand shown
T6 sequence: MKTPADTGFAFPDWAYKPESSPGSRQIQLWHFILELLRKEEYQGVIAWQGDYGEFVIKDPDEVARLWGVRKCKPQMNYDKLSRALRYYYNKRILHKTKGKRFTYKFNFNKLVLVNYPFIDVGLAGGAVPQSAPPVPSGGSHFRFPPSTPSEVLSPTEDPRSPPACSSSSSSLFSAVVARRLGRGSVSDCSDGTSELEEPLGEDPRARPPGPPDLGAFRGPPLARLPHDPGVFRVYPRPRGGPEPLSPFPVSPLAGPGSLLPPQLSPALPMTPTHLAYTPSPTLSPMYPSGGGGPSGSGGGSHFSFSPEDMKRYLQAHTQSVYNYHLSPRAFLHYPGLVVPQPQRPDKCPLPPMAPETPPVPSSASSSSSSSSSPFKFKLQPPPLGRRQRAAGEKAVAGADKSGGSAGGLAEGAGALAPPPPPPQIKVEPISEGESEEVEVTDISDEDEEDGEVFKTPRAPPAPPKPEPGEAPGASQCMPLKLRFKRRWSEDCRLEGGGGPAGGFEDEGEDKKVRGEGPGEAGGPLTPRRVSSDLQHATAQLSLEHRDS
In short: as §1

ETV3L = molecular target: T7, ETV3L (Homo sapiens, UniProt Q6ZN32 1-361); conditions: protein: recombinant; tags: N-terminal GST; dsDNA, one strand shown
T7 sequence: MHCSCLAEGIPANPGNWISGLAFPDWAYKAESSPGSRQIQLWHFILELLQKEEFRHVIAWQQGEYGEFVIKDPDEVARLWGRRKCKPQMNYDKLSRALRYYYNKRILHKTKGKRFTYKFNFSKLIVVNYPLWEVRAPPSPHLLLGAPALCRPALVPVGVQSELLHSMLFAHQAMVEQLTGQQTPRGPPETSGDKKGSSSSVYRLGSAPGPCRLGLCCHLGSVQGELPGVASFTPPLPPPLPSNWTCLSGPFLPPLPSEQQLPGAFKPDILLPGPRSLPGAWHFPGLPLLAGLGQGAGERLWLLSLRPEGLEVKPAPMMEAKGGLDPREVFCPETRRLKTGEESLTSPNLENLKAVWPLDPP
In short: as §1

ETS2 = molecular target: T8, ETS2 (Homo sapiens, UniProt P15036 1-469); conditions: protein: recombinant; tags: N-terminal GST; dsDNA, one strand shown
T8 sequence: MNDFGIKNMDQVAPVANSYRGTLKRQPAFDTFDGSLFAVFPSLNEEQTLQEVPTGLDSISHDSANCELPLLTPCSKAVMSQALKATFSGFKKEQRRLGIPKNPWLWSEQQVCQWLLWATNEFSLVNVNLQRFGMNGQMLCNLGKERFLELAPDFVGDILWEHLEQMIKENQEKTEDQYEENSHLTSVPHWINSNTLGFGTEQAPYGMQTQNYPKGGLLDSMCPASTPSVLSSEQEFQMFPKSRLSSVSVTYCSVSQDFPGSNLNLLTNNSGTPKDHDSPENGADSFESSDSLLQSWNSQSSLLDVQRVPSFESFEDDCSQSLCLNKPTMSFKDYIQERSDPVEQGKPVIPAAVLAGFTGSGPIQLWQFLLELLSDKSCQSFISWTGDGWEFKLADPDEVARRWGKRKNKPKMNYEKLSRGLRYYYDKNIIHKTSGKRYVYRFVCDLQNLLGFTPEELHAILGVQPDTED
In short: as §1

SPDEF = molecular target: T9, SPDEF (Homo sapiens, UniProt O95238 1-335); conditions: protein: recombinant; tags: N-terminal GST; dsDNA, one strand shown
T9 sequence: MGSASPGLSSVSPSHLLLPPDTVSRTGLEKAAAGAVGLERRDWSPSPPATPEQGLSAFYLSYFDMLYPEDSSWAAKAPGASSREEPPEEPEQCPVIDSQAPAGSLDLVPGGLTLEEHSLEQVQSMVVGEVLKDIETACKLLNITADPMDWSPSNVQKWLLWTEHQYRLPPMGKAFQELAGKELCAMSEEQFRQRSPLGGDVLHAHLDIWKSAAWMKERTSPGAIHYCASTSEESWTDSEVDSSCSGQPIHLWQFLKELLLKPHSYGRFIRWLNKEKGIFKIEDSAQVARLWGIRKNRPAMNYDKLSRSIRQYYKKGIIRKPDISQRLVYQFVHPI
In short: as §1

ETV7 = molecular target: T10, ETV7 (Homo sapiens, UniProt Q9Y603 1-341); conditions: protein: recombinant; tags: N-terminal GST; dsDNA, one strand shown
T10 sequence: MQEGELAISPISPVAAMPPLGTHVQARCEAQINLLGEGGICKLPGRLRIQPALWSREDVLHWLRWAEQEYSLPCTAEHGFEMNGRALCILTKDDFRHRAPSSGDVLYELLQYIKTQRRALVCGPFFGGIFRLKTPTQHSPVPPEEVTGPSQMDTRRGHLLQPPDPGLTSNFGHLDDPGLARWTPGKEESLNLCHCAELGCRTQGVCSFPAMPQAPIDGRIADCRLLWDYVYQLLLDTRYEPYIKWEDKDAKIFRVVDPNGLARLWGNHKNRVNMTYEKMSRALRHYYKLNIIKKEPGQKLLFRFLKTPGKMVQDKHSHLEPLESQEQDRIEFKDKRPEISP
In short: as §1

ELF5 = molecular target: T11, ELF5 (Homo sapiens, UniProt Q9UKW6-2 1-255); conditions: protein: recombinant; tags: N-terminal GST; dsDNA, one strand shown
T11 sequence: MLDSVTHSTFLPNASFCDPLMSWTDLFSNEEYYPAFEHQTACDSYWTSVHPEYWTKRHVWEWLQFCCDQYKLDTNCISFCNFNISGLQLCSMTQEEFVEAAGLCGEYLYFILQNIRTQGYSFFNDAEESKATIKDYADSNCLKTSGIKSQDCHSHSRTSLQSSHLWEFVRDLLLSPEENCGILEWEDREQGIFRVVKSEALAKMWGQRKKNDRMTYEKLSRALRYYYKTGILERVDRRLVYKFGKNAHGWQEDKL
In short: as §1

ETV3 = molecular target: T12, ETV3 (Homo sapiens, UniProt P41162-2 1-143); conditions: protein: recombinant; tags: N-terminal GST; dsDNA, one strand shown
T12 sequence: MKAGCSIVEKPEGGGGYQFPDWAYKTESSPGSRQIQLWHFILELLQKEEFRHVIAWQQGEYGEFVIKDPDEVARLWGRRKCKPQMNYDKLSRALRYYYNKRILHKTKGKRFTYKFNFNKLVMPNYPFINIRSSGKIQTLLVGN
In short: as §1

ETV6 = ETV6 (Homo sapiens, UniProt P41212 1-452); conditions: protein: recombinant; tags: N-terminal GST; dsDNA, one strand shown
In short: as §1

ETV6, sequence (P41212 whole entry): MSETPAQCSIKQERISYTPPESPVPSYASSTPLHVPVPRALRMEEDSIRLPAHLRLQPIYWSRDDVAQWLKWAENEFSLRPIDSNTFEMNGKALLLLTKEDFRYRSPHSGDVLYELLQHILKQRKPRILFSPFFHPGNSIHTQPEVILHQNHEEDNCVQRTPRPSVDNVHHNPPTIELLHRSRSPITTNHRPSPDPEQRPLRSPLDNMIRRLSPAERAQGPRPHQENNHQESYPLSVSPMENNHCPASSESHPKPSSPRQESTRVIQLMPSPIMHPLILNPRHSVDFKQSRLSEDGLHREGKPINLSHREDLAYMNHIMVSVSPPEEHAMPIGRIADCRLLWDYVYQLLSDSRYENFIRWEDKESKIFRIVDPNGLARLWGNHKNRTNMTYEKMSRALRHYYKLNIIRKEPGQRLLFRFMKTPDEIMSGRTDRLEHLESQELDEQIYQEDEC
ETV1, sequence (P50549 whole entry): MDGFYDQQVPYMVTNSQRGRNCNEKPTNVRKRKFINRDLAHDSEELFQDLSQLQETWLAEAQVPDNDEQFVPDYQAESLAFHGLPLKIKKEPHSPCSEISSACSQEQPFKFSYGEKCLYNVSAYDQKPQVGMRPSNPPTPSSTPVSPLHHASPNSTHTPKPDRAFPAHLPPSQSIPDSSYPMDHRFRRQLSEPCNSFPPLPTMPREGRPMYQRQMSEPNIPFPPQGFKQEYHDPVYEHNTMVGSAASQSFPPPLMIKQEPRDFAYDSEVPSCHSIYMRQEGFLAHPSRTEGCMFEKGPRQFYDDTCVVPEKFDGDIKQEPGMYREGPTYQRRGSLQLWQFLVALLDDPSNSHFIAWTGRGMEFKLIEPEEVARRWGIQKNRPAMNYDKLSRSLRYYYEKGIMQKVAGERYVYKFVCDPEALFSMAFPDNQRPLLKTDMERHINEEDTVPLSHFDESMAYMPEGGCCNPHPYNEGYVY
HSF1, sequence (Q00613 whole entry): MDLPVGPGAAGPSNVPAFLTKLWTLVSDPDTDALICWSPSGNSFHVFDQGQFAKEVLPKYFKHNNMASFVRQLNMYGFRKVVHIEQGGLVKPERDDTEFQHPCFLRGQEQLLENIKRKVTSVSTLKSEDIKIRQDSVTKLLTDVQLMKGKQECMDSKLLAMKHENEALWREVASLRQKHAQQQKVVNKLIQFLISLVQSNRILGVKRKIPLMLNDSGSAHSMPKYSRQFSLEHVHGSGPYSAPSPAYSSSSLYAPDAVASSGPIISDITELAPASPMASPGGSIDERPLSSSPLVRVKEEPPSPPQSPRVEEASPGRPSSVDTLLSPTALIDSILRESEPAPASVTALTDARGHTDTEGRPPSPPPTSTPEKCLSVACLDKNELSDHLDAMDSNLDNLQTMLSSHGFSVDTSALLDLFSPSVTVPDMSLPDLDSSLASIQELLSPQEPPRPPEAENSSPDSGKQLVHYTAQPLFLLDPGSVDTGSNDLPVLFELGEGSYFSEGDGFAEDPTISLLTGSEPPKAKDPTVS
ELF4, sequence (Q99607 whole entry): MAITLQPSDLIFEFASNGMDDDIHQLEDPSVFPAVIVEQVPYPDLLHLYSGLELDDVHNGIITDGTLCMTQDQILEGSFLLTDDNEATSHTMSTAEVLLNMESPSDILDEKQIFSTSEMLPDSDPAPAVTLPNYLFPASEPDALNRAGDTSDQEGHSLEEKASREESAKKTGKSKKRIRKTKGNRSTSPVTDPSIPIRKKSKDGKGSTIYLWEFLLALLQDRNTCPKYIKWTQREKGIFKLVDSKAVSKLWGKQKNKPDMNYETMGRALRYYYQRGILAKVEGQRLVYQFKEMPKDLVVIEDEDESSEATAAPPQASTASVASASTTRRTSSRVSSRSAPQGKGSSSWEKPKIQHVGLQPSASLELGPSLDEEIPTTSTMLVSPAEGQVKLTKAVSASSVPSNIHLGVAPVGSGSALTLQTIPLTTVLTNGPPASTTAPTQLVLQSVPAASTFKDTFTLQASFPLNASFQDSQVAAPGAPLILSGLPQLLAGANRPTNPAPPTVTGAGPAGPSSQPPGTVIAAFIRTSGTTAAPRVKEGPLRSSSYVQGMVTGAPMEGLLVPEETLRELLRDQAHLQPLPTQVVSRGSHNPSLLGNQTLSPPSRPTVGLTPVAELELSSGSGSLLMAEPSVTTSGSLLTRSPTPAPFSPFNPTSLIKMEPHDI
ETV5, sequence (P41161 whole entry): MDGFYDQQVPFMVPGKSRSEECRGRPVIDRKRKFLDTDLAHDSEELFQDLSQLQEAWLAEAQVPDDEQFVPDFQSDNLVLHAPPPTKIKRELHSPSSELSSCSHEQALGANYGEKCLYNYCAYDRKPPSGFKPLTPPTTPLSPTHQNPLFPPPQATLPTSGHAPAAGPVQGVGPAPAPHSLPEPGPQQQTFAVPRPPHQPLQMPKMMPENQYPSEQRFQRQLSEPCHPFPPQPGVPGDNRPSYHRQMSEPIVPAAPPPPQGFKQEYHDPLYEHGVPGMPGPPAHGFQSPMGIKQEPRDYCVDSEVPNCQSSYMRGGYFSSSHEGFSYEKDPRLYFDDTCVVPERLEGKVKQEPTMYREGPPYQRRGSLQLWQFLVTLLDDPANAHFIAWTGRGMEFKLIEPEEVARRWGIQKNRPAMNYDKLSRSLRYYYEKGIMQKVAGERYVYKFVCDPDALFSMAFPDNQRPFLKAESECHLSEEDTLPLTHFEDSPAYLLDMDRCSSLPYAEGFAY
CRX, sequence (O43186 whole entry): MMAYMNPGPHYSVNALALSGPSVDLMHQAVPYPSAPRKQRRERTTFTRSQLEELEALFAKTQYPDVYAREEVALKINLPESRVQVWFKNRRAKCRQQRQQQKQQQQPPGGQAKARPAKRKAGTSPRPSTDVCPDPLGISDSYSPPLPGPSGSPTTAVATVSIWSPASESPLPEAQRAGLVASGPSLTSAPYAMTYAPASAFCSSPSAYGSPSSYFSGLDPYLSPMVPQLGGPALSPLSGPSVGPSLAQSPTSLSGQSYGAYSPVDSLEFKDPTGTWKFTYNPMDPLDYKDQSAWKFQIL

Sequence	binding signal (FEV)	binding signal (ETV5)	binding signal (HSF1)	binding signal (SPIC)	binding signal (ELF4)	binding signal (ELK4)	binding signal (ETV2)	binding signal (ELF3)	binding signal (CRX)	binding signal (ETV1)	binding signal (ERF)	binding signal (ETV3L)	binding signal (ETS2)	binding signal (SPDEF)	binding signal (ETV7)	binding signal (ELF5)	binding signal (ETV3)	binding signal (ETV6)
TGTATC	1.41 fold enrichment (6-mer frequency, TF over GST control)	1.4 fold enrichment (6-mer frequency, TF over GST control)	1.16 fold enrichment (6-mer frequency, TF over GST control)	1.46 fold enrichment (6-mer frequency, TF over GST control)	1.44 fold enrichment (6-mer frequency, TF over GST control)	1.46 fold enrichment (6-mer frequency, TF over GST control)	1.36 fold enrichment (6-mer frequency, TF over GST control)	1.41 fold enrichment (6-mer frequency, TF over GST control)	1.15 fold enrichment (6-mer frequency, TF over GST control)	1.37 fold enrichment (6-mer frequency, TF over GST control)	1.39 fold enrichment (6-mer frequency, TF over GST control)	1.28 fold enrichment (6-mer frequency, TF over GST control)	1.42 fold enrichment (6-mer frequency, TF over GST control)	1.89 fold enrichment (6-mer frequency, TF over GST control)	1.31 fold enrichment (6-mer frequency, TF over GST control)	1.51 fold enrichment (6-mer frequency, TF over GST control)	1.54 fold enrichment (6-mer frequency, TF over GST control)	1.36 fold enrichment (6-mer frequency, TF over GST control)
AGAAGC	1.14 fold enrichment (6-mer frequency, TF over GST control)	1.12 fold enrichment (6-mer frequency, TF over GST control)	1.96 fold enrichment (6-mer frequency, TF over GST control)	1.28 fold enrichment (6-mer frequency, TF over GST control)	1.13 fold enrichment (6-mer frequency, TF over GST control)	1.07 fold enrichment (6-mer frequency, TF over GST control)	1.22 fold enrichment (6-mer frequency, TF over GST control)	1.09 fold enrichment (6-mer frequency, TF over GST control)	1.32 fold enrichment (6-mer frequency, TF over GST control)	1.11 fold enrichment (6-mer frequency, TF over GST control)	1.11 fold enrichment (6-mer frequency, TF over GST control)	1.17 fold enrichment (6-mer frequency, TF over GST control)	1.09 fold enrichment (6-mer frequency, TF over GST control)	1.15 fold enrichment (6-mer frequency, TF over GST control)	1.23 fold enrichment (6-mer frequency, TF over GST control)	1.18 fold enrichment (6-mer frequency, TF over GST control)	1.23 fold enrichment (6-mer frequency, TF over GST control)	1.14 fold enrichment (6-mer frequency, TF over GST control)
